Laboratory results: PubChem BioAssay AID1159580 (chemical genetic matrix, 2015)
In all, about 5,500 compounds went through this assay and about 2,000 (36%) were called active. Not shown: some 18% with an inconclusive outcome. Cut-off read from the data, not from the text of the source: active = normalized growth mostly below about 0.91 (no sharp cut-off); inconclusive = no clear call, values can overlap the other calls; inactive = mostly above about 0.92. Some of the results follow.

Assay: chemical genetic growth profiling, strain panel (AID 1159580);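 note: tested at 20 µM; growth read once vehicle control cultures reached saturation at 30 °C; 1 = growth at the plate median or of vehicle wells; lower values mean less growth of the strain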
Conditions: growth OD

Measured: normalized growth

NNC(=O)c1ccncc1
inactive: S. cerevisiae deletion strains, locus YJR075W, strain HOC1, stronger effect = lower value 1.01 | S. cerevisiae deletion strains, locus YKL009W, strain mrt4, stronger effect = lower value 0.98 | S. cerevisiae deletion strains, locus YKL068W, stronger effect = lower value 0.992 | S. cerevisiae deletion strains, locus YKL085W, strain MDH1 (second series), stronger effect = lower value 0.991 | S. cerevisiae deletion strains, locus YKL085W, strain MDH1, stronger effect = lower value 0.991 | S. cerevisiae deletion strains, locus YKL160W, strain elf1, stronger effect = lower value 1.04 | S. cerevisiae deletion strains, locus YKL190W, strain CNB1, stronger effect = lower value 0.992 | S. cerevisiae deletion strains, locus YKR001C, strain vps1, stronger effect = lower value 0.993 | S. cerevisiae deletion strains, locus YKR026C, strain gcn3, stronger effect = lower value 1.01 | S. cerevisiae deletion strains, locus YKR091W, strain srl3, stronger effect = lower value 1 | S. cerevisiae deletion strains, locus YLL001W, strain dnm1, stronger effect = lower value 1.03 | S. cerevisiae deletion strains, locus YLL026W, stronger effect = lower value 1.03 | S. cerevisiae deletion strains, locus YLL041C, strain sdh2, stronger effect = lower value 1 | S. cerevisiae deletion strains, locus YLR027C, strain aat2, stronger effect = lower value 1.03 | S. cerevisiae deletion strains, locus YLR039C, strain RIC1, stronger effect = lower value 1.05 | S. cerevisiae deletion strains, locus YLR058C, strain SHM2, stronger effect = lower value 1.01 | S. cerevisiae deletion strains, locus YLR102C, strain apc9, stronger effect = lower value 0.998 | S. cerevisiae deletion strains, locus YLR113W, strain HOG1, stronger effect = lower value 1.01 | S. cerevisiae deletion strains, locus YLR221C, strain rsa3, stronger effect = lower value 0.986 | S. cerevisiae deletion strains, locus YLR258W, strain gsy2, stronger effect = lower value 0.99 | S. cerevisiae deletion strains, locus YLR262C, strain YPT6 (second series), stronger effect = lower value 1.03 | S. cerevisiae deletion strains, locus YLR262C, strain YPT6, stronger effect = lower value 1.01 | S. cerevisiae deletion strains, locus YLR268W, strain sec22, stronger effect = lower value 0.991 | S. cerevisiae deletion strains, locus YLR320W, strain mms22, stronger effect = lower value 0.986 | S. cerevisiae deletion strains, locus YLR330W, strain CHS5, stronger effect = lower value 1.01 | S. cerevisiae deletion strains, locus YLR342W, strain FKS1 (second series), stronger effect = lower value 1.01 | S. cerevisiae deletion strains, locus YLR342W, strain FKS1, stronger effect = lower value 1.02 | S. cerevisiae deletion strains, locus YLR357W, strain rsc2, stronger effect = lower value 0.998 | S. cerevisiae deletion strains, locus YLR370C, strain arc18, stronger effect = lower value 1.02 | S. cerevisiae deletion strains, locus YLR371W, strain rom2, stronger effect = lower value 0.988 | S. cerevisiae deletion strains, locus YLR384C, strain iki3, stronger effect = lower value 1.01 | S. cerevisiae deletion strains, locus YLR418C, strain cdc73, stronger effect = lower value 0.964 | S. cerevisiae deletion strains, locus YML016C, strain PPZ1, stronger effect = lower value 1.01 | S. cerevisiae deletion strains, locus YML032C, strain rad52, stronger effect = lower value 0.995 | S. cerevisiae deletion strains, locus YML120C, strain ndi1, stronger effect = lower value 1.06 | S. cerevisiae deletion strains, locus YML124C, strain tub3, stronger effect = lower value 0.988 | S. cerevisiae deletion strains, locus YMR058W, strain fet3, stronger effect = lower value 1.04 | S. cerevisiae deletion strains, locus YMR078C, strain ctf18, stronger effect = lower value 1 | S. cerevisiae deletion strains, locus YMR125W, strain sto1, stronger effect = lower value 1.02 | S. cerevisiae deletion strains, locus YMR129W, stronger effect = lower value 1 | S. cerevisiae deletion strains, locus YMR205C, strain PFK2, stronger effect = lower value 1.03 | S. cerevisiae deletion strains, locus YMR223W, strain ubp8, stronger effect = lower value 0.974 | S. cerevisiae deletion strains, locus YMR231W, strain pep5, stronger effect = lower value 0.995 | S. cerevisiae deletion strains, locus YMR307W, strain GAS1, stronger effect = lower value 0.997 | S. cerevisiae deletion strains, locus YNL067W, strain RPL9B, stronger effect = lower value 0.996 | S. cerevisiae deletion strains, locus YNL071W, strain lat1, stronger effect = lower value 0.996 | S. cerevisiae deletion strains, locus YNL153C, strain GIM3, stronger effect = lower value 1.01 | S. cerevisiae deletion strains, locus YNL183C, strain NPR1, stronger effect = lower value 0.948 | S. cerevisiae deletion strains, locus YNL209W, strain ssb2, stronger effect = lower value 1 | S. cerevisiae deletion strains, locus YNL233W, strain BNI4, stronger effect = lower value 1.01 | S. cerevisiae deletion strains, locus YNL248C, strain rpa49, stronger effect = lower value 0.988 | S. cerevisiae deletion strains, locus YNL250W, strain rad50, stronger effect = lower value 0.977 | S. cerevisiae deletion strains, locus YNL271C, strain bni1, stronger effect = lower value 0.985 | S. cerevisiae deletion strains, locus YNL298W, strain CLA4, stronger effect = lower value 0.986 | S. cerevisiae deletion strains, locus YNL307C, strain MCK1, stronger effect = lower value 0.995 | S. cerevisiae deletion strains, locus YNL322C, strain KRE1 (second series), stronger effect = lower value 1.02 | S. cerevisiae deletion strains, locus YNR049C, strain mso1, stronger effect = lower value 1.01 | S. cerevisiae deletion strains, locus YNR052C, strain pop2, stronger effect = lower value 1 | S. cerevisiae deletion strains, locus YOL012C, strain htz1 0.873 | S. cerevisiae deletion strains, locus YOL147C, strain pex11, stronger effect = lower value 0.994 | S. cerevisiae deletion strains, locus YOR001W, strain rrp6, stronger effect = lower value 1.03 | S. cerevisiae deletion strains, locus YOR061W, strain CKA2, stronger effect = lower value 1.02 | S. cerevisiae deletion strains, locus YOR069W, strain VPS5, stronger effect = lower value 1 | S. cerevisiae deletion strains, locus YOR070C, strain gyp1, stronger effect = lower value 1 | S. cerevisiae deletion strains, locus YOR080W, strain dia2, stronger effect = lower value 1.01 | S. cerevisiae deletion strains, locus YOR083W, strain WHI5, stronger effect = lower value 1 | S. cerevisiae deletion strains, locus YOR106W, strain vam3, stronger effect = lower value 1.04 | S. cerevisiae deletion strains, locus YOR136W, strain idh2, stronger effect = lower value 0.998 | S. cerevisiae deletion strains, locus YOR144C, strain elg1, stronger effect = lower value 0.994 | S. cerevisiae deletion strains, locus YOR184W, strain ser1, stronger effect = lower value 0.981 | S. cerevisiae deletion strains, locus YOR231W, strain MKK1, stronger effect = lower value 0.992 | S. cerevisiae deletion strains, locus YOR265W, strain rbl2, stronger effect = lower value 1.01 | S. cerevisiae deletion strains, locus YOR270C, strain vph1, stronger effect = lower value 1 | S. cerevisiae deletion strains, locus YOR290C, strain snf2, stronger effect = lower value 0.965 | S. cerevisiae deletion strains, locus YOR316C, strain cot1, stronger effect = lower value 0.997 | S. cerevisiae deletion strains, locus YPL051W, strain arl3, stronger effect = lower value 1.02 | S. cerevisiae deletion strains, locus YPL055C, strain LGE1, stronger effect = lower value 1.01 | S. cerevisiae deletion strains, locus YPL078C, strain atp4, stronger effect = lower value 1.06 | S. cerevisiae deletion strains, locus YPL106C, strain sse1, stronger effect = lower value 1.01 | S. cerevisiae deletion strains, locus YPL240C, strain hsp82, stronger effect = lower value 1.02 | S. cerevisiae deletion strains, locus YPL256C, strain CLN2, stronger effect = lower value 0.966 | S. cerevisiae deletion strains, locus YPR119W, strain clb2, stronger effect = lower value 0.987 | S. cerevisiae deletion strains, locus YPR141C, strain kar3, stronger effect = lower value 0.99 | S. cerevisiae deletion strains, locus YPR163C, strain tif3, stronger effect = lower value 0.987 | S. cerevisiae deletion strains, locus YPR167C, strain met16, stronger effect = lower value 0.981 | S. cerevisiae deletion strains, strain wtn01, stronger effect = lower value 0.98 | S. cerevisiae strains, strain wild type, stronger effect = lower value 1
